Structures are written as SMILES. About 83,000 compounds went through this panel and 20% of them were active in at least one assay; those are over-represented in the sample as a whole.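 Activity criterion: percent growth below 10, measured after cells in 96-well plates were exposed to a single compound concentration for 48 hours.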 A number with no mark means an inactive call. Calls of active or inactive are those of the source.

The subject of the first experiment is HT29 colon. The experiment can be described thus: NCI-60 one-dose screen, 48 h (100 = growth as untreated, 0 = no growth, -100 = all killed). The following applies: 10 µM unless noted.
With `CCC(/C=C\C(C)=O)CC`, the growth is 107%.
On to `CCOC(=O)CO`, for which the growth was 107%.
For the compound `Cc1cc(=O)n(Nc2ccccc2)c(O)c1C#N`, the growth was 105%.
In the case of `CN(C)c1ccc(O)c2c1CC1CC3C(N(C)C)C(=O)C(C(N)=O)=C(O)C3(O)C(=O)C1=C2O` (centres undefined), the growth was 57.5%.
As for `COc1ccc2c(Cl)cc(NC(=O)Nc3c(C)cccc3C)nc2c1`, the growth is 88%.
`CC(=O)c1cccs1`: the growth is 99.8%.
Still for that read-out and setting: the result for `O=Cc1ccc(F)cc1` reads 103%.
`O=C(O)c1ccc([N+](=O)[O-])cc1S(=O)(=O)O`: the growth is 99%.
On to `C=CCC(OC(C)=O)c1ccc(C(C)C)cc1` (centres undefined), for which the growth was 92.5%.
With `CCOc1ccc(C(=O)NCC(C)C)cc1`, the growth is 106%.
In the case of `Cc1ccc(NC(=O)c2ccccc2Cl)cc1`, the growth is 107%.
With `Cc1cc(NC(=O)c2ccccc2)c(Cl)cc1N`, the growth is 102%.
Turning to `CCCCNC(=O)c1ccc(OCC)cc1`, the growth is 107%.
Take `CC(=O)c1cccc(N(C)S(=O)(=O)c2ccc(C)cc2)c1`: the growth is 72.1%.
Take `CC(=O)c1cc(O)ccc1O`: the growth was 104%.
Turning to `Cc1nc(O)cc(=O)[nH]1`, the growth is 108%.
Regarding `CCOc1ccccc1NC(=O)CCl`, the growth is 89.3%.
On to `Cc1ccc(S(=O)(=O)CCCl)cc1`, for which the growth is 110%.
`CC(CCC#N)(CCC#N)C(=O)c1ccccc1`: the growth is 103%.
Still for that read-out and setting: for `Cc1cc(CO)c(O)c(CO)c1` the value was 95.4%.
The same measure, in the same setting: for `O=Cc1ccc(Cl)c(Cl)c1` the value was 106%.
As for `CCN(C(C)=O)c1ccc([N+](=O)[O-])cc1`, the growth was 104%.
On to `Nc1cccc2cccc(O)c12`, for which the growth was 107%.
For the compound `Cc1cccc2ccccc12`, the growth was 95.8%.
Consider `NC(=O)OCCO`, for which the growth was 99%.
In the case of `CCOC(=O)C(CCC#N)(CCC#N)C(=O)OCC`, the growth was 111%.
Turning to `N#CCCN1C(=O)CCC1C(=O)O` (centres undefined), the growth is 89.8%.
For the compound `COC(=O)c1cccc([N+](=O)[O-])c1`, the growth is 101%.
With `O=C(CC(CC(=O)c1ccccc1)c1ccccn1)c1ccccc1`, the growth is 95.5%.
Still for that read-out and setting: the result for `CC(=O)c1cccc(NS(=O)(=O)c2ccc(C)cc2)c1` reads 30.2%; that for `C=COC(=O)C(C)(C)C`, 104%; that for `CSc1nc2[nH]ncc2c(=O)[nH]1`, 107%.
Take `CC(=O)c1ccc(C)cc1`: the growth is 111%.
In the case of `O=c1[nH]c(=O)c2cc(Cl)cc(Cl)c2[nH]1`, the growth was 106%.
As for `O=[N+]([O-])c1c(Cl)ncnc1Cl`, the growth is 107%.
`O=C1NCC2CCCC1C2` (centres undefined): the growth was 105%.
As to `OC(CBr)CCBr` (centres undefined), the growth is 105%.

In another experiment the test system is SNB-75 CNS. The experiment is described as above. The settings on record: 10 µM unless noted.
Consider `CCC(/C=C\C(C)=O)CC`, for which the growth was 99%.
Still for that read-out and setting: for `CCOC(=O)CO` the value was 94.1%.
`Cc1cc(=O)n(Nc2ccccc2)c(O)c1C#N`: the growth is 97.4%.
For the compound `CN(C)c1ccc(O)c2c1CC1CC3C(N(C)C)C(=O)C(C(N)=O)=C(O)C3(O)C(=O)C1=C2O` (centres undefined), the growth is 55.8%.
`COc1ccc2c(Cl)cc(NC(=O)Nc3c(C)cccc3C)nc2c1`: the growth is -24.7% (active).
For the compound `CC(=O)c1cccs1`, the growth is 96%.
For `O=Cc1ccc(F)cc1`, the growth is 90.3%.
As for `O=C(O)c1ccc([N+](=O)[O-])cc1S(=O)(=O)O`, the growth is 118%.
On the same count and under the same terms, the result for `C=CCC(OC(C)=O)c1ccc(C(C)C)cc1` (centres undefined) reads 102%.
As to `CCOc1ccc(C(=O)NCC(C)C)cc1`, the growth was 81.8%.
Still for that read-out and setting: the result for `Cc1ccc(NC(=O)c2ccccc2Cl)cc1` reads 95.3%; that for `Cc1cc(NC(=O)c2ccccc2)c(Cl)cc1N`, 100%.
On the same count and under the same terms, the result for `CCCCNC(=O)c1ccc(OCC)cc1` reads 102%; that for `CC(=O)c1cccc(N(C)S(=O)(=O)c2ccc(C)cc2)c1`, 81.6%; that for `CC(=O)c1cc(O)ccc1O`, 103%.
On to `Cc1nc(O)cc(=O)[nH]1`, for which the growth is 97.1%.
As for `CCOc1ccccc1NC(=O)CCl`, the growth is 88.3%.
`Cc1ccc(S(=O)(=O)CCCl)cc1`: the growth is 94.7%.
In the case of `CC(CCC#N)(CCC#N)C(=O)c1ccccc1`, the growth is 96.7%.
For the compound `Cc1cc(CO)c(O)c(CO)c1`, the growth was 64.4%.
Turning to `O=Cc1ccc(Cl)c(Cl)c1`, the growth was 88.4%.
In the case of `CCN(C(C)=O)c1ccc([N+](=O)[O-])cc1`, the growth is 108%.
As for `Nc1cccc2cccc(O)c12`, the growth is 78.5%.
Take `Cc1cccc2ccccc12`: the growth is 86.8%.
`NC(=O)OCCO`: the growth is 110%.
Still for that read-out and setting: for `CCOC(=O)C(CCC#N)(CCC#N)C(=O)OCC` the value was 80.9%; for `N#CCCN1C(=O)CCC1C(=O)O` (centres undefined), 103%.
Consider `COC(=O)c1cccc([N+](=O)[O-])c1`, for which the growth is 120%.
As to `O=C(CC(CC(=O)c1ccccc1)c1ccccn1)c1ccccc1`, the growth is 92.6%.
On to `CC(=O)c1cccc(NS(=O)(=O)c2ccc(C)cc2)c1`, for which the growth was 61.9%.
On the same count and under the same terms, the result for `C=COC(=O)C(C)(C)C` reads 90.4%; that for `CSc1nc2[nH]ncc2c(=O)[nH]1`, 103%.
On the same count and under the same terms, for `CC(=O)c1ccc(C)cc1` the value was 90.1%; for `O=c1[nH]c(=O)c2cc(Cl)cc(Cl)c2[nH]1`, 68.2%.
Regarding `O=[N+]([O-])c1c(Cl)ncnc1Cl`, the growth was 87.7%.
Regarding `O=C1NCC2CCCC1C2` (centres undefined), the growth is 77.2%.
On to `OC(CBr)CCBr` (centres undefined), for which the growth is 73.9%.

The values are drawn from PubChem BioAssay (NCI).
